Screening data (PubChem)
Rows were chosen to be rich in hits. Some 12% of all compounds tested hit in one or more screens of this group.
BAZ2B inh – blocks human BAZ2B | Potency, µM (doses to about 114 µM), without a hit: at the highest dose activity change, negative = inhibition, usual class: inhibitors | AlphaScreen BAZ2B-H3K14Ac peptide displacement | hit rate 4.4% among 360,000; further: on the % scale 0 is the no-effect control and ±100 the full control effect; nearly all actives have a fitted effect of over 60% in size
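Complex of BAZ2B and biotin-H3K14Ac (50 nM apiece) forms over 30 min at RT, then faces library compounds up to 110 uM for another 30 min; AlphaScreen beads added, 20 min dark incubation, luminescence read.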
Sfp PPTase inh – Sfp phosphopantetheinyl transferase inhibition. Q9F4F7. Biochemical Sfp PPTase activity, qHTS. Potency, µM, without a hit: largest response in the series, negative = inhibition, usual class: inhibitors. hit rate 3.5% among 310,000. AID 1490;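 further: the enzyme is Sfp with the accession as filed and its product quenches rhodamine fluorescence; 0% = enzyme reaction without inhibitor and -100% = no enzyme wells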
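Fluorescence-quenching assay with 15 nM Sfp, 5 uM rhodamine-CoA and 12.5 uM BHQ-2-labelled ybbR peptide in pH 7.6 Hepes/MgCl2 buffer. Enzyme was pre-incubated with compound for 15 min at room temperature. Rate was taken from the 30-min fluorescence change (525/598 nm).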
G9a block – inhibitors of human histone lysine methyltransferase G9a; G9a H3K9 monomethylation, AlphaScreen, 2 h; Potency, µM (top dose mostly 102 µM), inactives show top-dose activity, negative = inhibition, hits mostly inhibitors; hit rate 8.8% among 350,000; AID 504332; further: on the % scale 0 is the no-effect control and ±100 the full control effect; nearly all actives have a fitted effect of over 75% in size
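Methyltransferase reactions run at room temperature for 2 h (20 nM enzyme, 500 nM biotin-H3K9 peptide, 20 uM SAM) after a 15 min compound preincubation; product detected by AlphaScreen beads and anti-H3K9me1 antibody.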
PLK1 PBD inh – inhibitors of human PLK1 polo-box domain binding. hit rate 2.8% among 360,000. Plk1 PBD binding of FITC phosphopeptide, fluorescence polarization. AID 720504. Potency, µM, without a hit: max response, negative = inhibition, actives largely listed as inhibitors. P53350; further: series mostly up to about 57 µM; on the % scale 0 is the no-effect control and ±100 the full control effect; nearly all actives have a fitted effect of over 65% in size
JMJD2A Tudor inh – blocks the human JMJD2A Tudor domain; O75164; AlphaScreen JMJD2A-Tudor / H3K4me3 peptide binding; Potency, µM (series often up to 114 µM), for the others: top-dose activity change, negative = inhibition, hits mostly inhibitors; hit rate 4.4% among 390,000; AID 504339; further: on the % scale 0 is the no-effect control and ±100 the full control effect; nearly all actives have a fitted effect of over 50% in size
Target sequence (O75164 whole entry, looked up, the tested form may be a part): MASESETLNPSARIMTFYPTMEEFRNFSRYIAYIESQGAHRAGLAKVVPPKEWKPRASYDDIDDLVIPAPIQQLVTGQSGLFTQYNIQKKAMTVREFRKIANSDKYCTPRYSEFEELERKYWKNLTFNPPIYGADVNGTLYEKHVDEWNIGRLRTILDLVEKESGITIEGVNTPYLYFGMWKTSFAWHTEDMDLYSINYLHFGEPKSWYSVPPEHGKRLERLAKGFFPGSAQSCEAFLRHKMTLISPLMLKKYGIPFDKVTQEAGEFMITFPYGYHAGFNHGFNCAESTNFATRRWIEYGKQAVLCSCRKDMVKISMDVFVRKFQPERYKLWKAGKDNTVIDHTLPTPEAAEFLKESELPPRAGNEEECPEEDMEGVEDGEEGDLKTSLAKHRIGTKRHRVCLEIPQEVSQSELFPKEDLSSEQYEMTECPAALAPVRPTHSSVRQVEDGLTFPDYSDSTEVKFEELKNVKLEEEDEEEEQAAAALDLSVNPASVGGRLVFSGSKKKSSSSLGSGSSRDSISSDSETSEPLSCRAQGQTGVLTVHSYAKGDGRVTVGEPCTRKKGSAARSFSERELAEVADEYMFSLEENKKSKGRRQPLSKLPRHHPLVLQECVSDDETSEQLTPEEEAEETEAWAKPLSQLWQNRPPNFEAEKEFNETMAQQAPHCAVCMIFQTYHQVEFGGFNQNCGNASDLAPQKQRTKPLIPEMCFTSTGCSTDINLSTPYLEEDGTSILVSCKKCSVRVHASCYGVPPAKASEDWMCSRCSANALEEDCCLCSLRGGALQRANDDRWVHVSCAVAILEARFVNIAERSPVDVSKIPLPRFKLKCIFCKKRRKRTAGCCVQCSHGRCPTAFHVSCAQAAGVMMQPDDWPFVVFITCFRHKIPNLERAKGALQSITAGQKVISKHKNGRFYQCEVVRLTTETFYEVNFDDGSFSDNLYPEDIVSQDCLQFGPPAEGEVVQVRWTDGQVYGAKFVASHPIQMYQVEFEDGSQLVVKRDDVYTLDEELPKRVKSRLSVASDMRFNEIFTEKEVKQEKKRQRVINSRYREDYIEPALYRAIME
HP1b binding inh – blocks HP1-beta chromodomain binding to methylated histone tails; P83916; AlphaScreen HP1-beta / biotin-H3K9me3 peptide binding; Potency, µM (highest dose often 114 µM), for inactives: at the highest dose activity change, negative = inhibition, most hits filed as inhibitors; hit rate 0.56% among 390,000; further: nearly all actives have a fitted effect of over 70% in size
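HP1-beta protein (50 nM final) preincubated 30 min at room temperature with biotinylated H3(1-18)K9me3 peptide (50 nM) in PBS pH 7.4, 0.01% Tween-20, then compound added for 30 min. AlphaScreen streptavidin donor/nickel chelate acceptor beads (10 ug/mL final), 30 min dark, luminescence read.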
* hit, by the source's call; [ ] = remark or other dose. The call rests on the fitted dose curve; in most records, active means well fitted curve in the direction sought with a large enough effect; inconclusive means small, poorly fitted or top-dose-only effect, or another doubt; inactive means no such curve, though single readings can be large; an effect the other way counts as inactive or inconclusive. Potency means the concentration at half of the fitted maximal effect.

How did O=C(COc1ccccc1Br)Nc1ccc2c(c1)OCCCO2 do in these assays?
BAZ2B inh: 12%; Sfp PPTase inh: -6%; G9a block: 18%; PLK1 PBD inh: -5%; JMJD2A Tudor inh: -14%; HP1b binding inh: -8%

What do the screens show for `COC(=O)c1ccccc1NC(=O)COC(=O)c1ccco1`?
BAZ2B inh: 50µM*; Sfp PPTase inh: -5%; G9a block: 9%; PLK1 PBD inh: -9%; JMJD2A Tudor inh: inconclusive; HP1b binding inh: 6%

How did CCOc1ccc(/C=N/NC(=O)C(=O)N2CCCCCC2)c2ccccc12 do in these assays?
BAZ2B inh: 71µM*; Sfp PPTase inh: -4%; G9a block: 22%; PLK1 PBD inh: 1%; JMJD2A Tudor inh: -23%; HP1b binding inh: 8%

Results for COC(=O)c1ccc2c(=O)n(-c3ccccc3)c(SCN3C(=O)c4ccccc4C3=O)nc2c1 ?
BAZ2B inh: -1%; Sfp PPTase inh: -8%; G9a block: 28µM*; PLK1 PBD inh: 1%; JMJD2A Tudor inh: 3%; HP1b binding inh: 50%

Results for COc1cccc(CNC(=O)CSc2n[nH]c(-c3ccccc3Cl)n2)c1OC ?
BAZ2B inh: 7%; G9a block: -2%[59 µM]; JMJD2A Tudor inh: -2%; HP1b binding inh: 15%[57 µM]

Results for O=S(=O)(Nc1ccccc1F)c1cccc(NC(=S)NCCN2CCOCC2)c1 ?
PLK1 PBD inh: 0.95µM*; JMJD2A Tudor inh: 40µM*; HP1b binding inh: inconclusive

How did CC1=C(C(=O)Nc2ccc(C(=O)N3CCN(c4ccccc4F)CC3)cc2)SCCO1 do in these assays?
BAZ2B inh: inconclusive; Sfp PPTase inh: 8%; G9a block: -16%; PLK1 PBD inh: -20%; JMJD2A Tudor inh: inconclusive; HP1b binding inh: 3%

How did O=C(Nc1cc2c(cc1[N+](=O)[O-])OCCO2)c1cccnc1 do in these assays?
PLK1 PBD inh: -11%; JMJD2A Tudor inh: -21%; HP1b binding inh: 15%

What do the screens show for `COc1ccc(Br)cc1CN1CCSCC1`?
BAZ2B inh: inconclusive; Sfp PPTase inh: -8%; G9a block: 45µM*; PLK1 PBD inh: -7%; JMJD2A Tudor inh: 3.5µM*; HP1b binding inh: 56µM*

How did COc1ccccc1CNC(=O)c1ccc2ccccc2n1 do in these assays?
BAZ2B inh: 79µM*; Sfp PPTase inh: -2%; G9a block: 10%; PLK1 PBD inh: -9%; JMJD2A Tudor inh: -6%; HP1b binding inh: 41%

What do the screens show for `COc1ccc(Nc2c(-c3ccc(C)o3)nc3cc(C)ccn23)cc1`?
BAZ2B inh: inconclusive; G9a block: 16µM*; JMJD2A Tudor inh: inconclusive; HP1b binding inh: -14%

What do the screens show for `O=C(Nc1ccc(-c2n[nH]c(=S)o2)cc1)c1ccccc1Cl`?
BAZ2B inh: -4%; Sfp PPTase inh: -3%; G9a block: 1.8µM*; PLK1 PBD inh: -17%; JMJD2A Tudor inh: -15%; HP1b binding inh: 17%

Results for Cc1c(-c2ccc(Cl)cc2Cl)nc2ccccc2c1C(=O)NCCN1CCOCC1 ?
BAZ2B inh: -8%; Sfp PPTase inh: 2%; G9a block: -7%; PLK1 PBD inh: -8%; JMJD2A Tudor inh: inconclusive; HP1b binding inh: 16%

Results for O=C(Nc1nc(-c2ccc(Cl)cc2)cs1)C1=COCCO1 ?
BAZ2B inh: -11%; G9a block: -4%[0.501 µM]; PLK1 PBD inh: -5%; JMJD2A Tudor inh: -21%; HP1b binding inh: -7%

How did CCc1ccc(C(=O)NC(Cc2c[nH]c3ccccc23)C(=O)OCC(=O)c2ccc(Br)cc2)cc1 (centres undefined) do in these assays?
BAZ2B inh: -10%; G9a block: -26%[59 µM]; JMJD2A Tudor inh: -21%; HP1b binding inh: 8%

How did O=C(Nc1ccc(Cl)cc1Cl)c1n[nH]c(Cn2cncn2)n1 do in these assays?
BAZ2B inh: 56µM*; Sfp PPTase inh: 5%; G9a block: 18%[12.7 µM]; PLK1 PBD inh: -4%; JMJD2A Tudor inh: inconclusive; HP1b binding inh: 28%

How did CCOC(=O)N1CCN(CCc2ccccc2)CC1 do in these assays?
BAZ2B inh: 0%; Sfp PPTase inh: 16%; G9a block: -10%; PLK1 PBD inh: -3%; JMJD2A Tudor inh: -11%; HP1b binding inh: 29%
